The structures appear in SMILES notation.

The target of assay [1] is T1, Aspartate--tRNA(Asp/Asn) ligase (Mycobacterium tuberculosis (strain ATCC 25618 / H37Rv)) (UniProt P9WFW3). Also: in the data most compounds retested in dose-response had high values.
T1 sequence (whole entry): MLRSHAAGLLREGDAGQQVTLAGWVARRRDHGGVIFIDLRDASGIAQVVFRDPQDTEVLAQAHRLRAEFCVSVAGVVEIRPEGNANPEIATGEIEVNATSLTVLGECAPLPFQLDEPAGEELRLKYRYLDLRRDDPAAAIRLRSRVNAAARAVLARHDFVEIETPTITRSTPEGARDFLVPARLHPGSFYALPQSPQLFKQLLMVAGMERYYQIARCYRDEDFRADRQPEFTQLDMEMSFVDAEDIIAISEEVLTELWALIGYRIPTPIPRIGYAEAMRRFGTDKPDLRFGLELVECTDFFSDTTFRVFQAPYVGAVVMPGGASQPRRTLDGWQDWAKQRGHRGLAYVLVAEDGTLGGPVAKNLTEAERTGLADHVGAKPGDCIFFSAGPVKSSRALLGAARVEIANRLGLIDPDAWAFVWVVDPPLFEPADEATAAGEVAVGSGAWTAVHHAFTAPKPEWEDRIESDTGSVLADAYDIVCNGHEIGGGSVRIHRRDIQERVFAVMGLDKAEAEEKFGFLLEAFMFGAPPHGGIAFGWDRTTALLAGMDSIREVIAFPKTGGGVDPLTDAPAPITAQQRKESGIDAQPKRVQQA
The assay is described as follows: Assay for Asp RNA synthetase-1 from Mycobacterium tuberculosis. It is filed as functional. Set-up: scale not given: direction of the effect not stated beside the values. Particulars: 30 µM.

For assay [2], the target named is Shiga toxin 2 (Escherichia coli O157:H7) (UniProt P09385+P09386). As to the kind of experiment: E. coli 0.157:H7 Shiga Toxin SOP - stx2 screening assay. The class given is functional. Set-up: scale not given: direction of the effect not stated beside the values. Particulars: 30 µM.

For `Cc1c[nH]nc1C1CCCCN1C(=O)Cn1cc(Cl)cn1` (configuration not stated), the Percent Effect in assay [1] was 4.25%; in assay [2], 10.4%.

As to `CCC(CO)NC(=O)c1ccc2ccc(N(C)CC3CC3)n2c1` (configuration not stated), the Percent Effect was -2.57% in assay [1] and -33% in assay [2].

Take `Cn1ccnc1CN1C[C@@H](CN2CCC(CO)CC2)[C@@H](CO)C1`: the Percent Effect in assay [1] was -1.77%; in assay [2], 12.7%.

As to `COc1ccccc1OCc1cc(C(=O)N2CCN[C@H](C)C2)n[nH]1`, the Percent Effect in assay [1] was 0.167%; in assay [2], -31.9%.

Consider `O=C(c1ccc(Br)o1)N1CCCC(n2cncn2)C1` (configuration not stated), for which the Percent Effect in assay [1] is 5.01%; in assay [2] it was -10.4%.

For `Fc1ccc(-c2n[nH]cc2-c2ccnc(NCCN3CCCC3)n2)cc1`, the values for the Percent Effect in assay [1] and in assay [2] were 8.63% and -50.2%, respectively.

In the case of `CN(C)c1cc(C(=O)NCCc2n[nH]c(=O)[nH]2)ccn1`, the Percent Effect in assay [1] is 0.719%; in assay [2], -0.859%.

As to `CCn1c(CN(C)C)nnc1C1CCN(c2ccnc(C)c2)CC1`, the Percent Effect in assay [1] was 4.18%; in assay [2], -16.1%.

As for `CNC(=O)CSc1cnn(CC(=O)Nc2cccc(Cl)c2C)c(=O)c1Cl`, the Percent Effect in assay [1] was -5.35%; in assay [2], -8.91%.

Regarding `Cc1csc(N2CCN(C(=O)CCNc3ncccn3)CC2)n1`, the Percent Effect was found to be 1.38% in assay [1] and 21.6% in assay [2].

Consider `COc1ccc(CNCc2ccnc(N3CCOCC3)c2)c(OC)c1`, for which the values for the Percent Effect in assay [1] and in assay [2] were 1.38% and 17.1%, respectively.

For `Cc1csc(N2CCCN(C(=O)c3c(C)oc(C)c3C)CC2)n1`, the Percent Effect in assay [1] is -1.31%; in assay [2] it was -3.9%.

`COCc1nc(C(=O)N2CCCC(n3cccn3)C2)cs1` (configuration not stated): the Percent Effect was -1.71% in assay [1] and -22.6% in assay [2].

Consider `Cc1cccnc1NC(=O)CC1(Cn2cnnn2)CCCCC1`, for which the Percent Effect turned out to be 7.1% in assay [1] and 2.81% in assay [2].

As to `CC(NC(=O)CCC(=O)c1cccs1)c1nnc2n1CCCCC2` (configuration not stated), the values for the Percent Effect in assay [1] and in assay [2] were 3.67% and 18.5%, respectively.

For the compound `CC(C)c1nnc2n1CCN(C(=O)c1cccc(C(F)(F)F)c1)C2`, the Percent Effect is 0.896% in assay [1] and -0.987% in assay [2].

(Values after ChEMBL document CHEMBL3988442, “University of Dundee, Small-Polar-MMV Screening Library” (2021).)
